The text below walks through data of PubChem BioAssay (NCATS).

Inconclusive results are not listed. A call without a number means that no potency is given here. Unmarked numbers belong to inactive results. Active and inactive are the calls of the source. The call rests on the fitted dose curve; in most records, active means well fitted inhibition curve with a large enough effect; inconclusive means small, poorly fitted or top-dose-only effect; inactive means no such curve, though single readings can be large or run the other way.

Sequence of Rap guanine nucleotide exchange factor 3 (Homo sapiens) (O95398 whole entry, looked up): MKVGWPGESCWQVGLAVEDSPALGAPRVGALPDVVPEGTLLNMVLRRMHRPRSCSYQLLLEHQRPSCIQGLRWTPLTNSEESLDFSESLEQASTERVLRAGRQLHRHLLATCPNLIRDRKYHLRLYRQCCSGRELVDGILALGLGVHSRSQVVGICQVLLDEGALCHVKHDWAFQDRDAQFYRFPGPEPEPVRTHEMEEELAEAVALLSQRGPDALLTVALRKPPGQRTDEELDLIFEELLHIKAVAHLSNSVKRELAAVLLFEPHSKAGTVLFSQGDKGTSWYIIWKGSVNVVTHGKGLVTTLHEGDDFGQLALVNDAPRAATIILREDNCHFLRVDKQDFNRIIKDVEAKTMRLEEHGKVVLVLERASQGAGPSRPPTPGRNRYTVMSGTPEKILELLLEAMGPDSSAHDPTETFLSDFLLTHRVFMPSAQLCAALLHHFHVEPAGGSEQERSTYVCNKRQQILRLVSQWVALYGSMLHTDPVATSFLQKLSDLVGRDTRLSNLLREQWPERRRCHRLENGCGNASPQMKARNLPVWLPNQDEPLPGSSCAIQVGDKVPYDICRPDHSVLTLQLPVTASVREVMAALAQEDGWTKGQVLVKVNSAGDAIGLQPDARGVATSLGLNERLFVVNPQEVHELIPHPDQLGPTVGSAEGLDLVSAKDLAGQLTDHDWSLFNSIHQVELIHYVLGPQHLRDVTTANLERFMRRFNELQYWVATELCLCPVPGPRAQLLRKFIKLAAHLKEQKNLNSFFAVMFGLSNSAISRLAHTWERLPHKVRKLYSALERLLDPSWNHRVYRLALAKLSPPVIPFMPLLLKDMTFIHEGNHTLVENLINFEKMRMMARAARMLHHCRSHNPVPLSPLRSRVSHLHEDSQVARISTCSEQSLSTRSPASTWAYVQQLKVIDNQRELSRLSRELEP

The target in the first assay is Rap guanine nucleotide exchange factor 4 (Homo sapiens) (UniProt Q8WZA2). Put plainly: Confirmatory qHTS for antagonist of cAMP-regulated guanine nucleotide exchange factor 4 (EPAC2) (AID 1645885). Further: nearly all actives have a fitted effect of over 25% in size. Further: potency means the concentration at half of the fitted maximal effect. The following applies: EPAC2 Rap1B-BODIPY-GDP exchange fluorescence, biochemical; series mostly up to 12.7 µM. In general terms: In qHTS, concentration-response curves come from the screen itself.
Sequence of Rap guanine nucleotide exchange factor 4 (Homo sapiens) (Q8WZA2 whole entry, looked up): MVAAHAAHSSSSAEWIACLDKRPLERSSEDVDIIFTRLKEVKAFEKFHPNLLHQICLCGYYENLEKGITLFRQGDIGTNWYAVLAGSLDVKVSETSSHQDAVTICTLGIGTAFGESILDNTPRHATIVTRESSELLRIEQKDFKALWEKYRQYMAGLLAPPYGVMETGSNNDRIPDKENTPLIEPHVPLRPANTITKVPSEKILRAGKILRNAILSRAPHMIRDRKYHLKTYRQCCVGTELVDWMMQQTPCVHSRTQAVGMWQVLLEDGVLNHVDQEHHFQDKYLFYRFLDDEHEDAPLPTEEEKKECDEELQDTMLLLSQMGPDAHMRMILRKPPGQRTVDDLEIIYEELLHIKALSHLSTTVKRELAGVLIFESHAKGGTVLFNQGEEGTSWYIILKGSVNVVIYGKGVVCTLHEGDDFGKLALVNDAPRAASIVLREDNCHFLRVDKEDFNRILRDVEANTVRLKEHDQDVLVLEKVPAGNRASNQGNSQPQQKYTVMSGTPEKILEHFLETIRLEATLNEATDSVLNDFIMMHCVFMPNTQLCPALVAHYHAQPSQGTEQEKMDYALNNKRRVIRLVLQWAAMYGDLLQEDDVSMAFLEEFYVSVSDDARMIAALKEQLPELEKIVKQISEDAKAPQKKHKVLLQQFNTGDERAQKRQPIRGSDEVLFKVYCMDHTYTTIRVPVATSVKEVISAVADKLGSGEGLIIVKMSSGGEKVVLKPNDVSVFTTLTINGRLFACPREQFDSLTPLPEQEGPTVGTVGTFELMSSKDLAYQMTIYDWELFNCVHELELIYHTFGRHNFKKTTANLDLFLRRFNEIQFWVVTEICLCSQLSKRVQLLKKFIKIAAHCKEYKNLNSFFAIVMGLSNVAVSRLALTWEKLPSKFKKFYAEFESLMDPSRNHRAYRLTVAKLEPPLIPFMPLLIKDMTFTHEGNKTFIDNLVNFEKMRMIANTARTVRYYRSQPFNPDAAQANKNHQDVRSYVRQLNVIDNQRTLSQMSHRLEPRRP
For `COc1ccc(/C=C2\C(=O)NC(=S)N2C(=O)c2ccc(F)cc2)cc1`, the Potency entry was “inactive”.

On to `O=S(=O)(Nc1cc(Sc2ncn[nH]2)c(O)c2ccccc12)c1ccccc1`, for which the Potency result was “inactive”.

Consider `CCc1ccc(C(c2ccccc2)c2c(C)[nH]c3ccccc23)s1` (configuration not stated), for which the Potency result is “inactive”.

As for `O=S(=O)(Nc1ccc(Cl)cc1NS(=O)(=O)c1ccccc1)c1ccccc1`, the Potency result was “inactive”.

Turning to `Cc1cccc(-c2nc3c(cnn3-c3ccccc3)c(=O)n2-c2cccc(Cl)c2)c1`, the outcome is “inactive [at 12.7 µM]”.

`CCN(CCCNC(=O)c1cc2cc3ccc(OC)cc3nc2s1)c1cccc(C)c1`: the Potency entry was “inactive”.

Consider `O=C(NCc1ccccc1)C(c1ccccc1)n1c(=O)c(-c2ccco2)nc2ccccc21` (configuration not stated), for which the Potency result was “inactive”.

For `CN(CC(=O)Nc1ccc(Cl)c(C(F)(F)F)c1)CC(=O)NC1CCCCC1`, the Potency result is “inactive”.

Take `O=C(CSc1nc2ccc(Cl)cc2[nH]1)N1CCN(C(=O)c2ccco2)CC1`: the Potency entry was “inactive”.

With `CCOC(=O)c1ccc(NC(=O)CC2Nc3cccc4cccc(c34)NC2=O)cc1` (configuration not stated), the Potency entry is “inactive”.

On to `C=CCn1c(=NC(=O)c2sc3ccccc3c2Cl)sc2cc(S(N)(=O)=O)ccc21`, for which the Potency entry is “inactive”.

For the compound `C/C(=N\Nc1ccc([N+](=O)[O-])cc1)c1ccc(O)cc1`, the Potency was 26.9 µM (active).

For `CN(CC(=O)Nc1cccc(F)c1)C(=O)c1cccc(S(=O)(=O)N2CC3(C)CC2CC(C)(C)C3)c1` (configuration not stated), the Potency entry was “inactive”.

In the case of `O=C(NCc1ccc2c(c1)CCN2C(=O)c1ccccc1)Nc1cccc(C(F)(F)F)c1`, the Potency result is “inactive”.

On to `Cc1ccc(N=C2NC(=O)/C(=C/C=C/c3ccco3)S2)cc1`, for which the Potency entry was “inactive”.

With `Cc1noc(C)c1COc1ccccc1C(=O)NC(C)c1ccc(Cl)cc1` (configuration not stated), the Potency was 33.8 µM (active).

Turning to `CC1(Cc2ccccc2Cl)C(=O)Nc2c(Cl)cccc21` (configuration not stated), the Potency result is “inactive”.

With `CC(=O)N1CCC[C@H]1C(=O)NCC1Cc2cc(-c3cccc(OC(F)(F)F)c3)ccc2O1` (some centres not stated), the Potency is 44.1 µM (active).

For `O=C(CSc1ccc2ccccc2c1)Nc1ccc(S(=O)(=O)Nc2nccs2)cc1`, the Potency entry was “inactive”.

As for `C#Cc1ccc([C@@H]2C=C(C(=O)OCC=C)O[C@H](OCc3ccc(CO)cc3)C2)cc1`, the Potency result is “inactive”.

With `O=C(CSc1nc(-c2ccccc2)nc2c1Cc1ccccc1O2)Nc1ccc(C(=O)O)cc1`, the Potency result is “inactive”.

`Cc1ccc(C2c3c(-c4cc(C)ccc4O)n[nH]c3C(=O)N2Cc2ccco2)cc1` (configuration not stated): the outcome was “inactive [at 12.7 µM]”.

With `O=C1/C(=C/c2cccs2)COc2ccccc21`, the Potency result is “inactive”.

Consider `COc1ccccc1-c1oc2ccccc2c1C#CC(C)(C)O`, for which the Potency result is “inactive”.

A further assay deals with Rap guanine nucleotide exchange factor 3 (Homo sapiens) (UniProt O95398). Put plainly: Counterscreen qHTS for antagonist of cAMP-regulated guanine nucleotide exchange factor 3 (EPAC1) (AID 1645888).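 Further: fluorescence loss as bound BODIPY-GDP is released from Rap1B.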 The following applies: Rap1B-BODIPY-GDP nucleotide exchange, fluorescence; series mostly up to 154 µM. In short, it runs like this:
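Measured: fluorescence of BODIPY-GDP bound to Rap1B, which falls as exchange proceeds. Conditions include 50 uM competing GDP, 5 and 30 min reads, and a later cAMP challenge for antagonist detection.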
Background: A counterscreen serves to expose hits that act by an unwanted route or on another target.
In the case of `COC(=O)c1ccc2nc(-c3ccc(F)cc3)c(Cc3ccc(C)cc3)n2c1`, the activity change, negative = inhibition was -2.87% [at 30.8 µM].

On to `COc1ccccc1NC(=O)c1ccccc1NS(=O)(=O)c1cccs1`, for which the Potency entry was “inactive”.

For the compound `CCOC(=O)c1cc2c(=O)n3ccccc3nc2n(Cc2ccco2)c1=NC(=O)c1c(F)cccc1Cl`, the Potency result is “inactive”.

Take `CCCC(=O)OC1CC(C)N(C(=O)c2ccccc2)c2ccc(C)cc21` (configuration not stated): the activity change, negative = inhibition was -2.85% [at 30.8 µM].

Regarding `COc1ccc(OC)c(NC(=O)C2(C)CCN2CCc2ccccc2)c1` (configuration not stated), the Potency entry was “inactive”.

`O=C1Cc2ccccc2C(=O)N1CCc1ccccc1`: the Potency entry is “inactive”.

As to `O=C(CCCn1c(SCC(=O)c2ccc(O)c(O)c2)nc2ccccc2c1=O)NCC1CCCO1` (configuration not stated), the Potency entry was “inactive”.

`CCc1nc2c(OCc3ccc(C(F)(F)F)cc3)cccn2c1N(C)C(=O)C(C)C`: the activity change, negative = inhibition is -5.96% [at 30.8 µM].

In the case of `CCOC(=O)c1ccc2ncc(C(=O)OCC)c(Nc3ccc(C)c(Br)c3)c2c1`, the Potency result was “inactive”.

For the compound `O=C(Nc1cccc(F)c1)c1ccc(-c2cccnc2)c2ccoc12`, the Potency entry was “inactive”.

Turning to `CCc1ccc(/C=C2\SC(=S)N(CCCC(=O)Nc3ccccc3C(=O)O)C2=O)cc1`, the activity change, negative = inhibition is 0.611% [at 30.8 µM].

As for `Cc1cc(/C=C2\SC(=S)NC2=O)c(C)n1-c1cccc(O)c1`, the Potency entry is “inactive”.

For `CC(C)=CCC[C@H](C)C[C@@H]1Cc2[nH][nH]c(=O)c2[C@@H](c2ccc(F)cc2)O1`, the activity change, negative = inhibition was -22.9% [at 30.8 µM].

`CCOc1cc(CNc2ccc(O)cc2)cc(Cl)c1OCc1ccccc1`: the Potency entry is “inactive”.

Take `O=C(COc1ccccc1-c1ccccc1)NCc1ccco1`: the Potency entry is “inactive”.

Regarding `COc1ccc(/C=C2\C(=O)NC(=S)N2C(=O)c2ccc(F)cc2)cc1`, the Potency entry is “inactive”.

With `CCc1ccc(C(c2ccccc2)c2c(C)[nH]c3ccccc23)s1` (configuration not stated), the Potency result was “inactive”.

For `O=S(=O)(Nc1ccc(Cl)cc1NS(=O)(=O)c1ccccc1)c1ccccc1`, the activity change, negative = inhibition is -27.8% [at 30.8 µM].

As for `Cc1cccc(-c2nc3c(cnn3-c3ccccc3)c(=O)n2-c2cccc(Cl)c2)c1`, the Potency result was “inactive”.

Consider `CCN(CCCNC(=O)c1cc2cc3ccc(OC)cc3nc2s1)c1cccc(C)c1`, for which the Potency result is “inactive”.

For `O=C(NCc1ccccc1)C(c1ccccc1)n1c(=O)c(-c2ccco2)nc2ccccc21` (configuration not stated), the activity change, negative = inhibition is 5.07% [at 30.8 µM].

In the case of `O=C(CSc1nc2ccc(Cl)cc2[nH]1)N1CCN(C(=O)c2ccco2)CC1`, the Potency entry is “inactive”.

With `CCOC(=O)c1ccc(NC(=O)CC2Nc3cccc4cccc(c34)NC2=O)cc1` (configuration not stated), the Potency result is “inactive”.

Turning to `C=CCn1c(=NC(=O)c2sc3ccccc3c2Cl)sc2cc(S(N)(=O)=O)ccc21`, the Potency entry was “inactive”.

As to `CN(CC(=O)Nc1cccc(F)c1)C(=O)c1cccc(S(=O)(=O)N2CC3(C)CC2CC(C)(C)C3)c1` (configuration not stated), the activity change, negative = inhibition was -23.1% [at 30.8 µM].

For `O=C(NCc1ccc2c(c1)CCN2C(=O)c1ccccc1)Nc1cccc(C(F)(F)F)c1`, the Potency result was “inactive”.

As for `Cc1noc(C)c1COc1ccccc1C(=O)NC(C)c1ccc(Cl)cc1` (configuration not stated), the Potency result is “inactive”.

With `CC1(Cc2ccccc2Cl)C(=O)Nc2c(Cl)cccc21` (configuration not stated), the activity change, negative = inhibition was -23.5% [at 30.8 µM].

As to `O=C(CSc1ccc2ccccc2c1)Nc1ccc(S(=O)(=O)Nc2nccs2)cc1`, the activity change, negative = inhibition is -0.461% [at 30.8 µM].

As to `C#Cc1ccc([C@@H]2C=C(C(=O)OCC=C)O[C@H](OCc3ccc(CO)cc3)C2)cc1`, the activity change, negative = inhibition is -8.75% [at 30.8 µM].

For the compound `O=C(CSc1nc(-c2ccccc2)nc2c1Cc1ccccc1O2)Nc1ccc(C(=O)O)cc1`, the Potency entry was “inactive”.

Take `O=C1/C(=C/c2cccs2)COc2ccccc21`: the activity change, negative = inhibition is -3.32% [at 30.8 µM].

Consider `COc1ccccc1-c1oc2ccccc2c1C#CC(C)(C)O`, for which the Potency entry is “inactive”.
